Each structure is given as a SMILES string. Out of some 190,000 compounds screened, about 120 (0.063%) were called active. This excerpt belongs to a sample that is enriched for actives. Unmarked numbers belong to inactive results. Rule as the data show it: active = inhibition above about 40%; inconclusive = no clear call, values can overlap the other calls; inactive = below that.

Consider 97 compounds from PubChem BioAssay AID950 (NMMLSC, 2007).

The target in this assay is Apoptosis regulator Bcl-2 (Homo sapiens) (UniProt P10415). In words: inhibitors of Bim-Bcl-2 binding, primary screen, biochemical, multiplexed, human Bcl-2 family (AID 950).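 Also: 0% = no compound wells with probe peptide and 100% = reference peptide inhibitor.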 As to conditions: Bead-based flow cytometry, Bim peptide-Bcl-2 binding; at 10 µM; stronger effect = higher value. Background: A flow cytometer gives signals particle by particle.
Apoptosis regulator Bcl-2 (Homo sapiens), sequence (P10415 whole entry, looked up): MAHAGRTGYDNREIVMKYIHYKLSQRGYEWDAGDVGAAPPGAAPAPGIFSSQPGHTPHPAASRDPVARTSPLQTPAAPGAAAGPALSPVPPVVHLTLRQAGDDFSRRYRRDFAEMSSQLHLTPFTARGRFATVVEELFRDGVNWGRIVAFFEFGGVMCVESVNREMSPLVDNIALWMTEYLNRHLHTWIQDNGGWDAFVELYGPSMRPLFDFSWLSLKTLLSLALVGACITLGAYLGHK
Regarding `Cn1c(=N)n(CC(O)c2cccs2)c2ccccc21` (configuration not stated), the inhibition (as a rule, the drop in the measured response relative to a control, in per cent) is -1%.

For `Cc1ccnc(NC(=O)C(C)N2C(=O)c3ccccc3C2=O)c1` (configuration not stated), the inhibition is 0%.

In the case of `CCCCCNC(=O)c1cccnc1SCC(=O)Nc1ccccc1OC`, the inhibition is -2%.

Turning to `C=CCOc1ccc(/C=N/NC(=O)C(C)Sc2ccccn2)cc1OCC` (configuration not stated), the inhibition is -6%.

On to `COc1ccc(C(CCN(Cc2ccc(OC)c(OC)c2)C(=O)CCl)c2ccccc2)cc1` (configuration not stated), for which the inhibition is -6%.

Regarding `C=C1C2C[C@H](O)C(C)(C)[C@@]2(O)[C@H](O)C[C@]23C[C@@](C)(O)[C@H](CC[C@H]12)[C@H]3O` (some centres not stated), the inhibition was 0%.

For `CCN1CCc2nc(NC(=O)c3cc(F)c(F)cc3Cl)sc2C1`, the inhibition is -5%.

With `COc1cc(NC(=O)c2ccccc2NS(=O)(=O)c2ccc(Cl)s2)cc(OC)c1`, the inhibition was 12%.

Regarding `COC(=O)c1c(NC(=O)CN2CCN(S(=O)(=O)c3ccccc3[N+](=O)[O-])CC2)sc2c1CCC(C)C2` (configuration not stated), the inhibition was 2%.

As for `Cc1cccc(Nc2nc3c(S(=O)(=O)c4ccccc4)nnn3c3ccccc23)c1C`, the inhibition was 0%.

Turning to `COc1c(C)cc(C(=O)C2CCCN(S(=O)(=O)c3c(C)noc3C)C2)cc1C` (configuration not stated), the inhibition was 0%.

For the compound `COc1ccc(N(CC(=O)Nc2ccc(C)cc2C)S(=O)(=O)c2ccccc2[N+](=O)[O-])c(OC)c1`, the inhibition was -1%.

Turning to `Cc1ccc(S(=O)(=O)NC2(C(F)(F)F)NC(=O)N(CCc3ccccc3)C2=O)cc1` (configuration not stated), the inhibition is -1%.

Turning to `COc1ccc2cc(-c3[nH]ncc3CNCCn3nc(C)cc3C)ccc2c1`, the inhibition is -2%.

`COC(=O)c1ccc(-n2cnc3ccccc32)nc1`: the inhibition was -4%.

In the case of `O=C(NCc1ccncc1)C(=O)NCc1ccco1`, the inhibition was -1%.

As to `CCOc1ccc2c(=O)c(-c3ccc4c(c3)OCCCO4)c(C)oc2c1`, the inhibition was -3%.

Consider `CC(O)c1nc2ccccc2n1Cc1ccc([N+](=O)[O-])cc1` (configuration not stated), for which the inhibition was -5%.

Turning to `COc1ccc(Cl)cc1NC(=O)COC(=O)C(CC(C)C)N1C(=O)C2CC=CCC2C1=O` (configuration not stated), the inhibition was -9%.

As to `COCCn1c(C)cc(C(=O)COC(=O)/C=C/c2cccc(OC)c2)c1C`, the inhibition is -5%.

As to `COc1ccc(-c2csc(NC(=O)c3ccc(N4C(=O)CCC4=O)cc3)n2)cc1OC`, the inhibition was -4%.

With `COc1ccc(C[C@H]2CN3C(=NC[C@H]3C)N2CCNC(=O)CCC2CCCCC2)cc1`, the inhibition is 0%.

Take `CCc1ccc(C2N3CC4([N+](=O)[O-])CN2CC([N+](=O)[O-])(C3)C4(C)C)cc1` (configuration not stated): the inhibition is -9%.

In the case of `Cc1ccc(/C=N/NC(=O)CNC(=O)COc2ccccc2)o1`, the inhibition is -10%.

Regarding `Cc1cc(Cl)c(S(=O)(=O)NCCC(=O)O)cc1OCC(N)=O`, the inhibition was -7%.

For the compound `Cc1cc(C)cc(C(=O)N2CCN=C2SCc2ccc([N+](=O)[O-])cc2)c1`, the inhibition was -3%.

As to `CCCC1(C(=O)OC)NC(c2ccco2)C2C(=O)N(C)C(=O)C21` (configuration not stated), the inhibition was -2%.

Take `C/C(=N\NC(=S)NC(C)C)c1ccc(C(C)(C)C)cc1`: the inhibition was -4%.

Regarding `CN(NC(=O)C1CC(=O)N(c2ccccc2)C1)C1=NS(=O)(=O)c2ccccc21` (configuration not stated), the inhibition is -2%.

On to `Cc1ccc(Cl)cc1NC(=S)N(CCN(C)C)Cc1cccs1`, for which the inhibition was -4%.

For the compound `COc1ccc(Br)cc1CN(C)CC(=O)Nc1cc([N+](=O)[O-])ccc1OC`, the inhibition is -9%.

Consider `Cc1ccc(NC(=O)N2CCSc3ccccc32)cc1`, for which the inhibition is -1%.

On to `COC(=O)c1c(NC(=O)CCCC(=O)O)sc2c1CCCCC2`, for which the inhibition was -3%.

On to `NS(=O)(=O)c1ccc(NC(=O)COC(=O)C2(c3ccc(F)cc3)CCCC2)cc1`, for which the inhibition was -9%.

As to `Cc1ccc(NC(=S)NC(=O)/C=C/c2ccc(Cl)cc2)cc1`, the inhibition was -10%.

On to `O=C(NNS(=O)(=O)c1ccc(F)cc1)c1cnccn1`, for which the inhibition is 0%.

As for `CC1CN(S(=O)(=O)c2ccc(C(=O)Nc3sccc3C(N)=O)cc2)CC(C)O1` (configuration not stated), the inhibition is 1%.

Consider `CCOc1ccccc1/C=N/NC(=O)CNC(=O)COc1ccccc1`, for which the inhibition was 79% (active).

As to `O=C(Oc1c(-c2ccco2)oc2ccccc2c1=O)c1cccnc1`, the inhibition was -4%.

Turning to `COc1cc(COCC(O)CN2CCN(Cc3ccc4c(c3)OCO4)CC2)cc(OC)c1OC` (configuration not stated), the inhibition is -1%.

Consider `CCc1ccc(NC(=O)Cn2nc(C)c([N+](=O)[O-])c2C)cc1`, for which the inhibition was -2%.

On to `CCC(=O)Nc1ccc(C(=O)N2CCN(C(=O)c3ccco3)CC2)cc1`, for which the inhibition was 3%.

As to `CN(C)CCOCCOc1ccc(Cl)c2ccccc12`, the inhibition is -7%.

As for `CCN(CC)c1ccc2c(Nc3ccccc3)c(C=O)c(=O)oc2c1`, the inhibition was -4%.

Regarding `CNC(=O)c1[nH]cnc1C(=O)N[C@@H](CC(C)C)C(=O)OCc1ccccc1`, the inhibition was -3%.

Turning to `CS(=O)(=O)N(Cc1ccccc1Cl)c1ccc(C(=O)NCc2cccnc2)cc1`, the inhibition was -4%.

Regarding `Oc1ccc(/C=N/N(Cc2ccccc2)c2ccccc2)cc1`, the inhibition was -9%.

As for `CCCn1c(C)cc(/C=C(\C#N)C(=O)OCC(=O)Nc2cc(OC)c(OC)c(OC)c2)c1C`, the inhibition is -6%.

Regarding `N#CCC(=O)N/N=C/c1ccc(SCC(=O)Nc2ccccc2)o1`, the inhibition was -1%.

Take `O=C(/C=C/c1ccccc1Cl)Nc1ccc(S(=O)(=O)Nc2ncccn2)cc1`: the inhibition is -1%.

Regarding `CC(=O)c1ccc(NC(=O)C(C)N(C)CC(=O)Nc2ccccc2Cl)cc1` (configuration not stated), the inhibition was 1%.

`COc1cc([N+](=O)[O-])ccc1NC(=S)N1CCN(c2ccccn2)CC1`: the inhibition was 0%.

Consider `N/C(=N\OC(=O)c1ccc([N+](=O)[O-])cc1)c1ccccn1`, for which the inhibition was -3%.

Consider `O=C(CSc1ccc(-c2ccc(F)cc2)nn1)Nc1ccc2c(c1)OCCO2`, for which the inhibition was -6%.

In the case of `CCCCC(=O)NCc1ccc(F)cc1`, the inhibition was 0%.

With `CCOn1c(=O)c(=O)n(O)c2ccccc21`, the inhibition is -1%.

Turning to `CC1(C)OC(=O)C(=CSc2ccc(C(C)(C)C)cc2)C(=O)O1`, the inhibition is -3%.

`CC(=O)Nc1ccc(OC(=O)COc2ccc(Br)cc2)cc1`: the inhibition is 0%.

For `O=C(NCC1CCCO1)/C(=C/c1ccc(Cl)cc1)NC(=O)c1ccccc1` (configuration not stated), the inhibition is -5%.

Take `CC(=O)c1c(C)[nH]c(C(=O)OCC(=O)NCCC(C)C)c1C`: the inhibition was -3%.

As for `CC(=O)N1CC(C)c2scc(C)[n+]2-c2ccccc21` (configuration not stated), the inhibition is 2%.

As for `Cc1sc2c(c1C)c(=O)n(-c1ccccc1)c(=O)n2CC(=O)NCC1CCCO1` (configuration not stated), the inhibition is 1%.

With `Cc1cccc(/C(N)=N/OC(=O)c2ccccc2Cl)c1`, the inhibition is -7%.

Turning to `CN(c1ccccc1)c1nc(N)c([N+](=O)[O-])c(NCc2ccco2)n1`, the inhibition is -2%.

With `O=C(CN1CCN(c2ncccn2)CC1)Nc1ccccc1C(F)(F)F`, the inhibition was -2%.

For `COc1ccc(NC(=S)Nc2ccc(S(N)(=O)=O)cc2)c(C)c1`, the inhibition is -4%.

For the compound `COc1ccc(C(=O)C[n+]2ccc(N)c(C)c2C)cc1`, the inhibition was -1%.

Turning to `CC(C)c1ccc(C2C(C#N)=C(N)Oc3c2oc(CO)cc3=O)cc1` (configuration not stated), the inhibition is -2%.

As to `Cn1cc(Cl)c(C(=O)NNC(=S)Nc2cccc(Cl)c2)n1`, the inhibition is 0%.

On to `COc1cc2nc(CN(C)Cc3ccc(F)cc3)[nH]c(=O)c2cc1OC`, for which the inhibition is 14%.

For `O=C(CC1CCCCC1)NCc1ccco1`, the inhibition was -4%.

Consider `O=C(N/N=C/c1ccccn1)c1ccc(S(=O)(=O)N2CCCCCC2)cc1`, for which the inhibition was 0%.

In the case of `CCOc1cc(/C=C2/C(=N)N3OC(C)=CC3=NC2=O)ccc1OC`, the inhibition was 2%.

Regarding `CCOC(=O)CNC(=O)/C=C/c1c(Cl)cccc1Cl`, the inhibition is 4%.

`CC(C)(CNC(=O)c1ccc(Cl)c(S(=O)(=O)N2CCc3ccccc3C2)c1)N1CCOCC1`: the inhibition was 0%.

With `CCO[C@@H]1OC(C(=O)NCc2nc3ccccc3[nH]2)=C[C@H](C2CCCCC2)[C@H]1CCCO`, the inhibition is -2%.

As to `C=CCc1ccccc1OCC(=O)N/N=C/c1ccccc1OCC`, the inhibition was -4%.

As for `COc1ccccc1-n1ccnc1SCC(=O)NC(C)(C)C`, the inhibition is -11%.

For `Cc1nnc(N/N=C/C2CC=CCC2)[nH]c1=O` (configuration not stated), the inhibition was 2%.

Take `O=C(Cc1ccc([N+](=O)[O-])cc1)N/N=C/c1ccco1`: the inhibition is -4%.

In the case of `Cc1cccc(-n2c(SCC(N)=O)nc3c(c2=O)C2(CCCCC2)Cc2ccccc2-3)c1`, the inhibition was 1%.

As for `O=C(O)CS/C(=C\c1ccc(F)cc1)c1nc2ccccc2s1`, the inhibition was 7%.

On to `COCCC(=O)Nc1ccc2c(c1)CN(C(=O)CCOC)CC2`, for which the inhibition was -4%.

In the case of `Cc1cc(Cl)c(S(=O)(=O)Nc2ccc3c(c2)OCCO3)cc1OCC(N)=O`, the inhibition is -1%.

As to `CCOc1ccc(NC(=O)COc2ccc(C(=O)NC3CCCc4ccccc43)cc2OC)cc1` (configuration not stated), the inhibition was -6%.

As for `O=C1CCCC2=C1C(c1cccs1)CC(=O)N2c1ccc(F)cc1` (configuration not stated), the inhibition was 4%.

`COc1ccc(/C=C/C(=O)OCC(=O)NCc2cccs2)cc1OC`: the inhibition is 0%.

`CCOC(=O)C1CCN(c2ncnc3c2c(-c2ccccc2)cn3-c2ccc(C)cc2)CC1`: the inhibition is -5%.

Regarding `CCOc1ccc(NC(=S)N2CCCCCC2)cc1`, the inhibition was -6%.

With `CCCNS(=O)(=O)c1ccc(CCC(=O)N2CCCC2)cc1`, the inhibition was -5%.

Consider `COc1cccc(NC(=O)CN(C)CC(=O)Nc2ccc3c(c2)CCC3)c1`, for which the inhibition is 0%.

With `O=C(c1cccc(S(=O)(=O)N2CCCC2)c1)N(Cc1ccco1)C1CCS(=O)(=O)C1` (configuration not stated), the inhibition is -3%.

`CC(NC(=S)Nc1ccccc1)C1COc2ccccc2O1` (configuration not stated): the inhibition is -6%.

Consider `CCOC(=O)N1CCN(Cc2nc(Cc3cccc(C(F)(F)F)c3)no2)CC1`, for which the inhibition is -6%.

For `Cc1cc(Cl)c(S(=O)(=O)NCC2CCCO2)cc1OCC(N)=O` (configuration not stated), the inhibition was 79% (active).

Take `Cc1ccc(NC(=O)CCC(=O)N/N=C/c2ccco2)c(C)c1`: the inhibition is -6%.

In the case of `CCOC(=O)c1[nH]cnc1C(=O)Nc1ccccc1C`, the inhibition is 1%.
